PLK1 PBD block – inhibitors of human PLK1 polo-box domain binding; P53350; 360,000 compounds, 2.8% hits; Plk1 PBD binding of FITC phosphopeptide, fluorescence polarization; Potency, µM, for the others: max response, negative = inhibition, hits mostly inhibitors; note: series mostly up to about 57 µM; nearly all actives have a fitted effect of over 65% in size
Sfp PPTase inh – Sfp phosphopantetheinyl transferase inhibition; Q9F4F7; Biochemical Sfp PPTase activity, qHTS; Potency, µM, without a hit: largest response in the series, negative = inhibition, usual class: inhibitors; 310,000 compounds, 3.5% hits; AID 1490;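 note: the enzyme is Sfp with the accession as filed and its product quenches rhodamine fluorescence; 0% = enzyme reaction without inhibitor and -100% = no enzyme wells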
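Fluorescence-quenching assay with 15 nM Sfp, 5 uM rhodamine-CoA and 12.5 uM BHQ-2-labelled ybbR peptide in pH 7.6 Hepes/MgCl2 buffer. Enzyme was pre-incubated with compound for 15 min at room temperature. Rate was taken from the 30-min fluorescence change (525/598 nm).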
ALDH1A1 block – inhibitors of human aldehyde dehydrogenase 1A1 | Potency, µM (titrated, usually from 75.3 µM), for inactives: at the highest dose activity, negative = inhibition, actives largely listed as inhibitors | P00352 | Purified ALDH1A1, NADH fluorescence, propionaldehyde substrate | AID 1030 | 220,000 compounds, 7.3% hits; active = well fitted inhibition curve with a large enough effect, not every such curve was filed as active; inconclusive = small, poorly fitted or top-dose-only effect, or another doubt; inactive = no such curve, though single readings can be large or run the other way;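 note: plate controls were no enzyme wells and a reference inhibitor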
Target sequence (P00352 whole entry, looked up): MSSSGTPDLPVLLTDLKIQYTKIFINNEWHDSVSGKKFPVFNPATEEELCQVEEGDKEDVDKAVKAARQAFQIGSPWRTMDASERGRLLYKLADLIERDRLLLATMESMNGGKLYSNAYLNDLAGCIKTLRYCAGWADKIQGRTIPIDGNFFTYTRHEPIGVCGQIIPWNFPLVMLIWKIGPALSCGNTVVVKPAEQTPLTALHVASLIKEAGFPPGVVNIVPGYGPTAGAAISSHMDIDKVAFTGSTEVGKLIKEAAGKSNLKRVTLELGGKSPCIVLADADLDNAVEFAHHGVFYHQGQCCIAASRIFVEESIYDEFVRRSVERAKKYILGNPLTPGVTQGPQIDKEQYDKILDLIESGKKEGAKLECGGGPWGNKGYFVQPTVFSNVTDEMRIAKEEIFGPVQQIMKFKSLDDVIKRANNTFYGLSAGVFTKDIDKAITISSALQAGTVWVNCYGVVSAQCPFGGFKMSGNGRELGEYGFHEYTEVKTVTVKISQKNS
RORg inh – inhibitors of mouse ROR gamma transcriptional activity | P51450 | Drosophila S2 Gal4-RORgamma UAS-luciferase reporter, 20 h | Potency, µM (titrated, usually from 53.6 µM), for the others: at the highest dose activity change, negative = inhibition, most hits filed as inhibitors | 310,000 compounds, 5.4% hits | AID 2551; note: nearly all actives have a fitted effect of over 60% in size
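Schneider cells (Drosophila), stable Gal4 DBD–ROR gamma + UAS-luc; 1 hr cmpd preincubation; Cu2+ induction 700 uM final; 20 hr ambient; luminescence.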
VP16 counter – inhibits Gal4-VP16 luciferase reporter, ROR gamma counter-screen | Drosophila S2 Gal4-VP16 UAS-luciferase, luminescence, 20 h | Potency, µM (highest dose often 53.6 µM), for the others: at the top dose activity, negative = inhibition, hits mostly inhibitors | 310,000 compounds, 3.5% hits;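 note: Gal4-VP16 expression switched on by copper sulfate through the metallothionein promoter; nearly all actives have a fitted effect of over 50% in size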
An asterisk follows results filed as active; ? = inconclusive; . = not tested or not shown; ! = not confirmed by another sample; [ ] = remark or other dose. Hits are enriched below; roughly 12% of the tested compounds scored in any of these assays. Unless noted, calls come from the whole dose curve; as a rule, active = well fitted curve in the direction sought with a large enough effect; inconclusive = small, poorly fitted or top-dose-only effect, or another doubt; inactive = no such curve, though single readings can be large; an effect the other way counts as inactive or inconclusive. Unless noted, % is set by controls: 0 for no effect and ±100 for the full control effect; potency is the fitted concentration of half-maximal effect.

SMILES	PLK1 PBD block	Sfp PPTase inh	ALDH1A1 block	RORg inh	VP16 counter
COc1ccc2cc(CN(Cc3cccnc3)Cc3nnnn3Cc3ccccc3)c(=O)[nH]c2c1	-2.5%	8.1%	8.91µM*	?	-2.3%
Cn1nnc(NC(=S)NC(=O)Cc2ccccc2)n1	-15.8%	-26.8%	?	1.41µM*	11.2µM*
Cc1cccc2nc(-c3cccnc3)c(Nc3ccccc3)n12	3.5%	-14.5%	4.3%	2.2%	1.2%
CCC(C)c1ccc(O)c(N)c1 (centres undefined)	-2.4%	50.1µM*	25.1µM*	-18.8%	2.9%
CCn1c2ccccc2c2cc([N+](=O)[O-])ccc21	-15.9%	4.6%	-11.0%	-14.7%	-1.7%
Cc1cc(C)c2cc(C)c(SCC(=O)NCc3ccco3)nc2c1	-18.6%	4.4%	14.1µM*	22.5%	-3.7%
COc1cccc(/C=N/NC(=O)NC2CCCCC2)c1O	-14.5%	-11.0%	.	6.31µM*	8.91µM*
COc1ccc2cc(CN(Cc3cccs3)Cc3nnnn3Cc3ccccc3)c(=O)[nH]c2c1	-2.0%	0.0%	2µM*	?	4.0%
Cc1cc(C)cc(NC(=O)C2CCN(S(C)(=O)=O)CC2)c1	-10.1%	9.3%	.	-0.5%	1.5%
O=C(c1ccccc1Oc1ccccc1)N1CCN(c2ccccc2)CC1	?	-24.3%	22.4µM*	17.1%	-4.8%
O=C(c1cnccn1)N1CCC2(CCN(Cc3ccncc3)CC2)CC1	.	8.5%	-0.5%	-15.8%	-6.6%
COc1ccc(C(N)c2csc(Nc3nncc4ccccc34)n2)cc1 (centres undefined)	-3.2%	.	.	.	.
C[C@@H]1CCCCO[C@H](CN(C)Cc2ccc(C(=O)O)cc2)[C@H](C)CN([C@@H](C)CO)C(=O)c2cc(NC(=O)Nc3ccc(C(F)(F)F)cc3)ccc2O1	-20.8%	.	.	.	.
CSc1nnc(Cn2c(=O)sc3ccccc32)n1-c1ccccc1C	18.9µM*	.	.	.	.
O=c1/c(=C/c2ccco2)sc2nc(-c3ccccc3Br)nn12	?	-22.3%	?	-11.0%	7.0%
COc1cccc(CS(=O)(=O)c2ccccc2)c1	.	7.0%	6.2%	-13.2%	-4.9%
O=[N+]([O-])c1ccccc1CNC1CCCCCC1	-10.5%	-18.6%	14.1µM*	-3.8%	-16.6%
Cc1ccsc1/C=C/c1ccc2cccc(O)c2n1	-5.3%	50.1µM*	-9.0%	4.47µM*	?
COc1ccc(C(=O)/C=C/c2ccccc2F)c(OC(=O)c2ccc([N+](=O)[O-])cc2)c1	-2.3%	8.6%	?	?	-3.3%
COc1ccc(NC(=S)Nc2nc(CC(=O)Nc3ccccc3OC)cs2)cc1	-8.8%	-10.9%	?	1.78µM*	4.47µM*
Cc1ccc2nc(C)cc(C(=O)OCC(=O)c3ccc(Cl)c([N+](=O)[O-])c3)c2c1	?	-4.3%	20µM*	21.0%	-11.5%
O=C(O)c1cccc(NC(=S)NC(=O)c2ccc(-c3ccccc3)cc2)c1	0.2%	-3.8%	25.1µM*	8.2%	-20.6%
CS(=O)(=O)c1ccc(CNC(=O)[C@@H]2C[C@H]2[C@@H](NP(=O)(c2ccccc2)c2ccccc2)c2ccccc2)cc1	.	11.3%	-7.7%	?	-2.3%
C=CCn1c(COc2ccc(Cl)cc2)nnc1SCC(=O)N/N=C/c1cccc(O)c1	-1.5%	5.0%	6.6%	21.8%	-11.1%
O=C(Nc1ccccc1)N1CC2(CCN(C(=O)c3ccncc3)CC2)C1	.	-4.8%	-0.9%	-13.3%	-11.8%
SMILES	PLK1 PBD block	Sfp PPTase inh	ALDH1A1 block	RORg inh	VP16 counter
C=CCC(C)(NCc1ccccc1)c1ccc(C)cc1 (centres undefined)	8.3%	16.1%	-1.7%	-0.1%[10 µM]	-7.9%
O=C1CN(c2ccccc2)C(=O)N1	-3.3%	7.5%	.	5.1%	-5.2%
CCC(=O)Nc1sc2c(c1C#N)CCC2	?	-0.4%	-6.4%	1.5%	11.3%
CC[C@]1(c2cccc(C)c2)C(=O)N(C(=O)OC)N1C(=O)OC	11.9µM*	-19.5%	.	2.2%	0.0%
Cc1noc(C)c1CSCC(=O)N1CCN(c2ccc(F)cc2)CC1	-10.5%	0.3%	-5.0%	?	?
Cc1ccc(S(=O)(=O)N(Cc2cccnc2)Cc2cc3ccccc3[nH]c2=O)cc1	0.2%	-3.0%	.	41.4%	20.0%
Cc1ccccc1NC(=O)c1ccc(NS(=O)(=O)c2cc(C(C)(C)C)cc(C)c2C)cc1	-21.0%	19.6%	2.82µM*	?	-15.5%
Cc1cccc(C(=O)NCC(=O)NNC(=O)c2ccccc2O)c1	1.4%	.	.	.	.
CCOc1ccc(-c2nc(CN(Cc3ccccc3)C[C@@H]3CCC(=O)N3)c(C)o2)cc1	4.3%	79.4µM*	?	-86.2%	-23.0%
COc1ccc(C(=O)NC(=S)NCc2cccnc2)cc1Br	-7.6%	8.2%	?	?	?
CSCC[C@H](NC(=O)[C@H](CO)NC(=O)[C@H](Cc1ccc(O)cc1)NC(=O)[C@@H](N)CO)C(=O)N[C@@H](CCC(=O)O)C(=O)N[C@@H](Cc1cnc[nH]1)C(=O)N[C@@H](Cc1ccccc1)C(=O)N[C@@H](CCCNC(=N)N)C(=O)N[C@@H](Cc1c[nH]c2ccccc12)C(=O)NCC(=O)N[C@@H](CCCCN)C(=O)N1CCC[C@H]1C(=O)N[C@H](C(=O)NCC(=O)N[C@@H](CCCCN)C(=O)N[C@@H](CCCCN)C(=O)N[C@@H](CCCNC(=N)N)C(=O)N[C@@H](CCCNC(=N)N)C(=O)N1CCC[C@H]1C(=O)N[C@H](C(=O)N[C@@H](CCCCN)C(=O)N[C@H](C(=O)N[C@@H](Cc1ccc(O)cc1)C(=O)N1CCC[C@H]1C(=O)N[C@@H](CC(N)=O)C(=O)NCC(=O)N[C@@H](C)C(=O)N[C@@H](CCC(=O)O)C(=O)N[C@@H](CC(=O)O)C(=O)N[C@@H](CCC(=O)O)C(=O)N[C@@H](CO)C(=O)N[C@@H](C)C(=O)N[C@@H](CCC(=O)O)C(=O)N[C@@H](C)C(=O)N[C@@H](Cc1ccccc1)C(=O)N1CCC[C@H]1C(=O)N[C@@H](CC(C)C)C(=O)N[C@@H](CCC(=O)O)C(=O)N[C@@H](Cc1ccccc1)C(=O)O)C(C)C)C(C)C)C(C)C	.	-8.2%	.	0.7%	-0.1%
Fc1cnc(N2CCc3ccccc32)nc1N1CCc2ccccc21	3.1%	13.2%	2.24µM*	-1.9%	-2.7%
Cc1nc2nc(Cc3ccccc3)nn2c(C)c1Cl	-8.2%	7.0%	14.1µM*	32.5%	0.5%
Oc1cc2ccccc2cc1-c1n[nH]c(=S)o1	11.9µM*	-13.1%	?	-34.5%	-1.3%
CC(C)(C)c1ccc(S(=O)(=O)/C=C\C#N)cc1	.	44.7µM*	0.0562µM*	0.631µM*	0.794µM*
O=C(NCc1ccccn1)C1CN(S(=O)(=O)c2ccccc2)CCN1S(=O)(=O)c1ccccc1 (centres undefined)	-16.3%	29.5%	-11.1%	11.2µM*	-7.2%
O=C(O)c1cccc(CSc2nnc(COc3ccccc3)o2)c1	-9.2%	14.1%	?	-31.3%	?
COc1cccc(NC(=S)N2CCN(Cc3ccccc3)CC2)c1	-5.2%	-4.8%	1.2%	?	20µM*
O=C1CCC(OCc2ccccc2)CCN1[C@H](CSc1ccccc1)Cc1ccccc1 (some centres undefined)	-7.8%	.	.	.	.
Oc1ccccc1-c1cc(-c2ccccc2Cl)[nH]n1	-2.1%	2.3%	-7.8%	4.47µM*	?
Cc1ccc(C(=O)NC(=S)NCc2cccnc2)cc1C	-2.2%	5.4%	?	12.6µM*	?
CCCNC(=O)c1cc2c(c(-c3cccc(-c4ccccc4F)c3)n1)[C@H](CCO)N(C(=O)CC1CC1)C2	-11.1%	.	.	.	.
CSc1ncccc1C(=O)OCC(=O)N1CCCC1	-5.1%	.	.	.	.
COc1cc(-n2c(C)nc3ncn(-c4ccccc4)c3c2=O)cc(OC)c1OC	2.9%	.	.	.	.
COc1ccc(NC(=S)N2CCN(Cc3ccccc3)CC2)cc1	-9.0%	19.0%	?	11.2µM*	15.9%[10 µM]
Cc1ncc([N+](=O)[O-])n1CCO	-11.4%	-9.3%	7.94µM*!	-29.6%	4.6%
Cc1ccc(OCC(=O)NNC(=S)NC(=O)C(C)(C)C)c(Br)c1	-19.6%	6.6%	-10.3%	11.2µM*	3.6%

Source: PubChem (National Center for Advancing Translational Sciences (NCATS))
